In PubChem BioAssay (NCI):
About 83,000 compounds went through this panel and 20% of them were active in at least one assay; those are over-represented in the sample as a whole.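 The endpoint reported here, percent growth, reads 100 for growth as untreated, 0 for no net growth and -100 for all cells dead.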 Values without a mark were called inactive. Active and inactive are the calls of the source. The calls were made as follows: active = growth percent below 10; inactive = the rest.

The molecules below were run on RPMI-8226 leukemia (assay: NCI-60 one-dose screen, 48 h (100 = growth as untreated, 0 = no growth, -100 = all killed)). Settings: 10 µM unless noted.

| Compound | growth |
| --- | --- |
| Cc1cccc(/C=C2\N=C(c3ccccc3)N(c3ccc(S(N)(=O)=O)cc3)C2=O)c1 | 99.3% |
| Clc1ccc(/C=N/Nc2nc3ccccc3s2)c(Cl)c1 | 91.2% |
| CCOC(=O)COc1c(C)cc(SSc2cc(C)c(OCC(=O)OCC)c(C)c2)cc1C | 90.6% |
| Nc1nc(Nc2ccccc2)c2ncn(Cc3cc4c(cc3Br)OCO4)c2n1 | 9.96% (active) |
| CCOC(=O)c1c[nH]n2c(=S)ncnc12 | 107% |
| CC1(C)CC[C@]2(C(N)=O)CC[C@]3(C)C(=CC[C@@H]4[C@@]5(C)C/C(=C/c6cccnc6)C(=O)C(C)(C)[C@@H]5CC[C@]43C)[C@@H]2C1 | -37.1% [100 µM] (active) |
| O=[N+]([O-])c1cc(CCl)ccc1OCCBr | 93.5% |
| O=C1COCCN1c1ccc(Nc2nc(Cl)nc(N3CCOCC3)n2)cc1 | 98.9% |
| O=C(OCc1ccc2c(Cl)cc(Cl)c(O)c2n1)N1CCNCC1 | 44.2% |
| Cc1ccc(S(=O)(=O)NCCCNc2nccc(-c3c(-c4cccc(F)c4)nc4occn34)n2)cc1 | 54.8% |
| COc1cc(Cl)cc(-c2nn(C(=O)NS(=O)(=O)c3ccccc3)cc2-c2ccncc2)c1 | 91.7% |
| Cn1cc(-c2noc(-c3cn(C)c4ncccc34)n2)c2cc(Cl)ccc21 | 96.6% |
| CC(C)CSc1ncnc2nc[nH]c12 | 71.4% |
| Cc1cnc([C@]23CC[C@@H](C)[C@H](C)[C@H]2C2=CC[C@@H]4[C@@]5(C)Cc6c([nH]c7ccccc67)C(C)(C)[C@@H]5CC[C@@]4(C)[C@]2(C)CC3)o1 | 26.6% [100 µM] |
| CC1(C)CC[C@]2(C(=O)O)CC[C@]3(C)C(=CC[C@@H]4[C@@]5(C)C/C(=C/c6ccco6)C(=O)C(C)(C)[C@@H]5CC[C@]43C)[C@@H]2C1 | 0.316% [100 µM] (active) |

What follows are molecules tested on OVCAR-8 ovarian in the same assay as above. Settings: 10 µM unless noted.

| Compound | growth |
| --- | --- |
| O=C(Nc1cccc(F)c1)c1cc(=O)[nH]c2cc(Br)ccc12 | 71.8% |
| COC(=O)[C@]12CCC(C)(C)C[C@H]1C1=CC[C@@H]3[C@@]4(C)C/C(=C/c5cccnc5)C(=O)C(C)(C)[C@@H]4CC[C@@]3(C)[C@]1(C)CC2 | 0.407% [100 µM] (active) |
| N#C/C(C(=O)c1ccccc1)=C1/C(=O)Nc2ccc(Br)cc21 | 99.5% |
| COc1ccc(-c2cc(-c3ccc(Cl)cc3)nc(NCCCCNc3ccnc4cc(Cl)ccc34)n2)cc1 | -23.3% (active) |
| CCCSc1nc(N)nc2nc[nH]c12 | 99.8% |
| CCN(CC)c1ccc2cc(NC(=O)OCCNC(=O)CCNC(=O)[C@H](CC(C)C)NC(=O)C(C)(C)NC(=O)C(C)(C)NC(=O)[C@H](CC(C)C)NC(=O)CCNC(=O)C(C)(C)NC(=O)[C@H](CC(C)C)NC(=O)CCNC(=O)[C@@](C)(CC)NC(=O)[C@H](C)NC(=O)CCNC(=O)C(C)(C)NC(=O)[C@H](C)NC(=O)[C@@H]3CCCN3C(=O)[C@@](C)(CC)NC(=O)[C@H](Cc3ccccc3)NC(=O)C3CCCN3C(=O)C(C)(C)NC(=O)C3CCCN3C(=O)C(C)(C)NC(C)=O)c(=O)oc2c1 (some centres not stated) | -74.8% (active) |
| C=C(C)[C@@H]1CC[C@]2(C(=O)N3CCN(C)CC3)CC[C@]3(C)[C@H](CC[C@@H]4[C@@]5(C)C/C(=C/c6ccncc6)[C@H](O)C(C)(C)[C@@H]5CC[C@]43C)[C@@H]12 | -57.9% [100 µM] (active) |
| CC[C@@](C)(NC(=O)[C@H](C)NC(=O)CCNC(=O)C(C)(C)NC(=O)[C@H](C)NC(=O)[C@@H]1CCCN1C(=O)[C@@](C)(CC)NC(=O)[C@H](Cc1ccccc1)NC(=O)C1CCCN1C(=O)C(C)(C)NC(=O)C1CCCN1C(=O)C(C)(C)NC(C)=O)C(=O)NCCC(=O)N[C@@H](CC(C)C)C(=O)NC(C)(C)C(=O)NCCC(=O)N[C@@H](CC(C)C)C(=O)NC(C)(C)C(=O)NC(C)(C)C(=O)N[C@@H](CC(C)C)C(=O)NCCC(=O)NCO (some centres not stated) | -82% (active) |
| C#C[C@]1(O)CC[C@H]2[C@@H]3CC=C4c5nc(Nc6ncccn6)sc5CC[C@]4(C)[C@H]3CC[C@@]21C | 77% |
| CC(C)(C)c1cc(C(=O)N2CCC(C(=O)NCCN)CC2)cc(C(C)(C)C)c1 | 99% |
| CCOC(=O)/C(C#N)=C(\C)CCc1ccccc1 | 103% |
| COc1ccc2c3ccnc(C(F)(F)F)c3n(CCCCN)c2c1 | 46.1% |
| O=C(O)c1cccc(CN2CCN(c3cc4c(cc3F)c(=O)c(C(=O)O)cn4C3CC3)CC2)c1O | 96.7% |
| CCN(CC)c1ccc2cc(C(Nc3ccc(Br)c(C(F)(F)F)c3)c3nnnn3C(C)(C)C)c(=O)oc2c1 (configuration not stated) | 91.5% |
| O=C(NCCCNC(=O)OCc1ccc2c(Br)cc(Br)c(O)c2n1)OCc1ccc2c(Br)cc(Br)c(O)c2n1 | -14.6% (active) |
| C[N+](C)(C)c1ncnc2[n-]cnc12 | 93.7% |
| O=S(=O)(c1ccc(N/N=C\c2ccccc2Cl)cc1)c1ccc(N/N=C/c2ccccc2Cl)cc1 | 86.5% |
| CCCOc1ccc(-c2nc(-c3ccc(N)cc3)cs2)cc1 | 87% |
| O=C(NCc1ccc(Cn2c(=O)sn(-c3ccccc3)c2=O)cc1)OCc1ccc2c(Br)cc(Br)c(O)c2n1 | 0.865% (active) |

| Compound | growth |
| --- | --- |
| N#CCCc1c[nH]c2ccccc12 | 91.9% |
| C=CCCCCCCCCC(=O)OC(C)C | 104% |
| COc1cc2c(cc1OCCCCCOc1ccc(-n3c(C)nc4ccccc4c3=O)cc1)N=C[C@@H]1CCCN1C2=O | 9.85% (active) |
| Cc1cccc(/C=C2\N=C(c3ccccc3)N(c3ccc(S(N)(=O)=O)cc3)C2=O)c1 | 73% |
| Clc1ccc(/C=N/Nc2nc3ccccc3s2)c(Cl)c1 | 79.3% |
| CCOC(=O)COc1c(C)cc(SSc2cc(C)c(OCC(=O)OCC)c(C)c2)cc1C | 102% |
| Nc1nc(Nc2ccccc2)c2ncn(Cc3cc4c(cc3Br)OCO4)c2n1 | 6.21% (active) |
| CCOC(=O)c1c[nH]n2c(=S)ncnc12 | 104% |
| CC1(C)CC[C@]2(C(N)=O)CC[C@]3(C)C(=CC[C@@H]4[C@@]5(C)C/C(=C/c6cccnc6)C(=O)C(C)(C)[C@@H]5CC[C@]43C)[C@@H]2C1 | -21.6% [100 µM] (active) |
| O=[N+]([O-])c1cc(CCl)ccc1OCCBr | 101% |
| O=C1COCCN1c1ccc(Nc2nc(Cl)nc(N3CCOCC3)n2)cc1 | 97.9% |
| O=C(OCc1ccc2c(Cl)cc(Cl)c(O)c2n1)N1CCNCC1 | 28.7% |
| Cc1ccc(S(=O)(=O)NCCCNc2nccc(-c3c(-c4cccc(F)c4)nc4occn34)n2)cc1 | 65% |
| COc1cc(Cl)cc(-c2nn(C(=O)NS(=O)(=O)c3ccccc3)cc2-c2ccncc2)c1 | 33.1% |
| Cn1cc(-c2noc(-c3cn(C)c4ncccc34)n2)c2cc(Cl)ccc21 | 96% |
| CC(C)CSc1ncnc2nc[nH]c12 | 104% |
| Cc1cnc([C@]23CC[C@@H](C)[C@H](C)[C@H]2C2=CC[C@@H]4[C@@]5(C)Cc6c([nH]c7ccccc67)C(C)(C)[C@@H]5CC[C@@]4(C)[C@]2(C)CC3)o1 | 39.3% [100 µM] |
| CC1(C)CC[C@]2(C(=O)O)CC[C@]3(C)C(=CC[C@@H]4[C@@]5(C)C/C(=C/c6ccco6)C(=O)C(C)(C)[C@@H]5CC[C@]43C)[C@@H]2C1 | 9.39% [100 µM] (active) |
